This excerpt belongs to a sample that is enriched for hits.
Sa growth 42C: S. aureus growth inhibition at 42 and 30 °C, primary screen, LtaS inhibitor project, RN4220, two temperatures | OD600, 20 h, 42 °C; hits give low values | relative growth, % (test concentration not listed) | 170,000 compounds, 0.53% hits | AID 720641, 2013;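 active = relative growth at most 50% at the other temperature and 20+ points below 30 °C, or under 10% at both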
S aureus helic: inhibitors of S. aureus replicative helicase, primary screen, biochemical, fluorescence unwinding readout | replicative DNA helicase (DnaC/DnaB), Staphylococcus aureus | AID 485395, 2010 | purified S. aureus helicase, fluorescence unwinding assay | 120,000 compounds, 0.05% hits | inhibition, % (no concentration beside the values); in the data active = inhibition above about 25%, passing the limit was not always enough;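 note: 0% = mean of negative control wells and 100% = mean of positive control wells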
The depositor's hits bear a star; . = no result given.

SMILES	Sa growth 42C	S aureus helic
O=C(Oc1ccccc1OC(=O)c1ccccc1)c1ccccc1	96	11
COC(=O)CNC(c1ccccc1)c1cc(Br)ccc1NC(=O)CCN1CCOCC1 (stereo not given)	21*	6
CCn1c(C)c(C)c2cc(C(=O)NCc3cccs3)ccc21	97	1
O=C1/C(=C/c2cccnc2)SC(=S)N1C1CCCC1	7.2*	8
COc1ccc(CC(=O)n2nc(C)cc2C)cc1	97	12
Cc1cc(C)cc(OCC(=O)NCCc2nc3ccccc3[nH]2)c1	103	.
CC1COc2c(N3CCN(C)CC3)c(F)cc3c(=O)c(C(=O)O)cn1c23 (stereo not given)	-0.5*	.
Cc1ccc2[nH]cc(C(c3ccccc3)c3ccc(C)s3)c2c1 (stereo not given)	90	.
CCCc1nc(-c2ccccn2)[nH]c(=O)c1Cc1c(F)cccc1Cl	58	35
Cc1ccc(-c2cc(C(=O)Oc3ccc(C#N)cc3)no2)cc1C	99	.
CN(C)c1ccc(Nc2nc(-c3cccnc3)nc3ccccc23)cc1	0.2*	12
O=C1CCC(C(=O)N2CCc3ccccc32)=NN1	94	5
CCCNC(=O)c1c(OC)cccc1OC	86	-2
Oc1ccc(Cl)cc1-c1csnn1	36	28
Cc1ccc(SCC(=O)Nc2ccc(I)cn2)cc1	.	-23
COc1cc(C(=O)Oc2cc(C)cc(C)c2)cc(OC)c1OC	103	.
Clc1ccc(-c2nc(NCc3ccco3)c3ccccc3n2)c(Cl)c1	52	-36
Cc1csc(=O)n1CCC(=O)OCC(=O)c1ccc(S(=O)(=O)N2CCCCC2)cc1	92	-11
O=C(Nc1ncnc2sccc12)C1CCCCC1	4.5*	8
COCCNC(=O)c1c[nH]n2c(=O)c(Cc3ccc(Cl)cc3)c(C)nc12	79	14
CCCCCN1COc2ccc3c4c(c(=O)oc3c2C1)CCC4	101	19
CC1COc2c(N3CCN(C)CC3)c(F)cc3c(=O)c(C(=O)N4CCN(S(=O)(=O)c5ccccc5)CC4)cn1c23 (stereo not given)	90	-9
Cc1cc(N=NC(=O)c2ccccc2)ccc1O	0.6*	22
CO[C@H]1C=CO[C@@]2(C)Oc3c(C)c(O)c4c(O)c(c5c(c4c3C2=O)NC2(CCN(CC(C)C)CC2)N=5)=NC(=O)C(C)=CC=C[C@H](C)[C@H](O)[C@@H](C)[C@@H](O)[C@@H](C)[C@H](OC(C)=O)[C@@H]1C	0.6*	.
Cn1cnn(CN2CCCCC2)c1=S	110	-17
SMILES	Sa growth 42C	S aureus helic
O=C(/C=C/c1ccccc1)Oc1ccc(-c2cnc3ccccc3n2)cc1	96	-4
O=C(O)/C=C/C(=O)c1ccc(C2CCCCC2)cc1	-0.9*	.
Cc1cccc2c1-c1sc(C(=O)NCCN3CCCCC3C)cc1CO2 (stereo not given)	101	14
c1ccc(Nc2nc3ccccc3[nH]2)nc1	0.9*	6
CC1=NC2N(C(=S)NC(=O)c3ccco3)N=C(NC(=O)c3ccco3)N2C(OC(=O)c2ccco2)=C1 (stereo not given)	85	-10
C=C(C)C1Cc2cc(/C=C/C(=O)O)c(O)cc2O1 (stereo not given)	0.5*	9
O=C1OCc2cc(-n3[nH]nnc3=S)ccc21	111	2
NNc1ccc2c(Cl)cc(Cl)c(O)c2n1	4.2*	21
Cc1ccc(-c2ccc(CCC(=O)O)o2)cc1	-1.4*	14
N#C/C(=N\Nc1ccc(F)cc1)C(N)=S	0.0*	-23
S=C(Nc1ccc(Cl)cc1Cl)NC(Cn1ccnc1)c1ccccc1 (stereo not given)	73	.
O=C(O)CC(C(=O)Nc1ccc2ccccc2c1)N1CCOCC1 (stereo not given)	101	-12
O=C(Nc1cccc(OCc2cc(=O)n3ccccc3n2)c1)c1ccccc1Br	82	.
Cc1cc(C)n(-c2ncc(S(=O)(=O)C(C)(C)C)c(N)n2)n1	94	2
CCc1ccc2oc(-c3ccccc3)cc(=NCc3cccnc3)c2c1	96	48*
CC(C)(Oc1ccc(Cl)cc1)C(=O)Nc1nccs1	95	-9
N=c1c2c(-c3ccccc3)c(-c3ccccc3)n(Cc3ccco3)c2ncn1CCCN1CCOCC1	89	13
CO[C@H]1C=CO[C@@]2(C)Oc3c(C)c(O)c4c(O)c(c5c(nc6cc(C)ccn65)c4c3C2=O)NC(=O)C(C)=CC=C[C@H](C)[C@H](O)[C@@H](C)[C@@H](O)[C@@H](C)[C@H](OC(C)=O)[C@@H]1C	82	.
O=C(Nc1ccc(S(=O)(=O)N2CCCCC2)cc1)c1ccccn1	91	-7
Cc1cc(C)c(C)c(Cn2c(CO)nc3ccccc32)c1C	106	25
NC(N)=N/N=C/c1cn(-c2ccccc2)nc1-c1ccccc1	-1.6*	-19
C[N+](C)(CCOc1ccccc1)Cc1ccccc1 (tested in a mixture with another compound)	83	9
Cc1ccc(C)c(N2CCN(CCCNC(=O)c3ccc4nc(N5CCC(C)CC5)sc4c3)CC2)c1	106	.
CCCc1nnc(NC(=O)c2nc(S(=O)(=O)Cc3ccc(C)cc3)ncc2Cl)s1	4.1*	.
Cc1ccc(C(=O)NC2CCCC2)s1	97	12
Oc1c(CN2CCOCC2)cc(Cl)c2cccnc12	1.3*	-3
Cc1cccc(Cc2c(C)nc3c(-c4ccccc4)c(C)[nH]n3c2=O)c1	15	.
